Screening data deposited in PubChem BioAssay by Sanford-Burnham Center for Chemical Genomics.
CYP2C9 inhib = inhibitors of human CYP2C9. P11712. CYP2C9 Supersomes, luciferin-H conversion, luminescence. inhibition, % at 5 µM. hit rate 20% among 96,000;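 active = blocking of liver enzyme CYP2C9 beyond about 50% at 5 µM, limit read from the data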
CYP2C19 activ = activators of human cytochrome P450 2C19; P33261; recombinant CYP2C19, luciferin-H EGE luminescence; active compounds read high; 0 = fully inhibited enzyme, 1 = untreated enzyme; activation factor at 5 µM; 96,000 tested, under 10 active; AID 1025;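 active = activation factor of at least 2 at 5 µM in the primary screen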;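 note: 0 = wells with 2.5 mM tranylcypromine and 1 = vehicle-only wells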
CYP2C19 inh = human CYP2C19 inhibition | CYP2C19 Supersomes, luciferin-H EGE luminescence, 30 min | hit rate 21% among 96,000 | inhibition, % at 5 µM | AID 778;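 active = CYP2C19 inhibition above a set limit at 5 µM in the primary screen, cut at about 50% in these data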;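 note: plate controls were negative control wells for no effect and 2.5 mM tranylcypromine positive control for full effect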
CD11b adhes enh = increases human CD11b/CD18 adhesion to fibrinogen; activation, % at 10 µM; AID 1499; P05107+P11215; K562 CD11b/CD18 adhesion to fibrinogen, ATPlite luminescence; hit rate 0.07% among 93,000;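 active = 10 µM primary screen giving 50% or more activity, confirmed by 40% or more on retest at that dose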
Target sequence (P05107 whole entry, looked up, other chains not shown): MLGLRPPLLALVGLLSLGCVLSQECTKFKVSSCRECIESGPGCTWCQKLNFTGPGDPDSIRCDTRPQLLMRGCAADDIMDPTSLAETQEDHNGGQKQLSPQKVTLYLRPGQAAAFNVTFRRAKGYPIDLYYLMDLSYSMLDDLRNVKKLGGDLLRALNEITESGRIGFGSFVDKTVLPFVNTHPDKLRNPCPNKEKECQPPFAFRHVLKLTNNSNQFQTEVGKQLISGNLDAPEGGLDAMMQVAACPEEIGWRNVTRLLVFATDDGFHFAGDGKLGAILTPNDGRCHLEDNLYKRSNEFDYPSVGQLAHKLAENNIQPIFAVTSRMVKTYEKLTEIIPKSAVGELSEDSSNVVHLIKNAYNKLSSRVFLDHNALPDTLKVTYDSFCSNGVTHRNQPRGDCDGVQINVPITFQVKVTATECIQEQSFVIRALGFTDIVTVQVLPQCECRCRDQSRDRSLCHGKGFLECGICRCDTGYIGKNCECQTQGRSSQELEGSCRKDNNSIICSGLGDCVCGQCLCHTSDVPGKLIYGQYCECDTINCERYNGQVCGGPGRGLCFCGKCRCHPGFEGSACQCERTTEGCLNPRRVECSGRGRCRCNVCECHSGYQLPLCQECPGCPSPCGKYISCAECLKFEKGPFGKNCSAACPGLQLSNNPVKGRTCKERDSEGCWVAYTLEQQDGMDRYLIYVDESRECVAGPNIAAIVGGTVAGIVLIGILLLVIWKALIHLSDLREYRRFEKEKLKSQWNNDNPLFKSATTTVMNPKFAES
Mac1 fbg inh = inhibitors of human CD11b/CD18 binding to fibrinogen; P05107+P11215; K562 CD11b/CD18 adhesion to fibrinogen, ATPlite luminescence; Mn2+ added to activate the integrin; inhibition, % at 10 µM; hit rate 0.54% among 93,000; AID 1497;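 active = primary inhibition of 50% or more at 10 µM, then 40% or more on retest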
CYP2C9 activ = activators of human CYP2C9. recombinant CYP2C9, luciferin-H conversion, luminescence; active compounds read high; factor 1 = untreated enzyme, 0 = blocked. activation factor at 5 µM. P11712. hit rate 1.4% among 96,000;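 active = activation factor of 2 or more for CYP2C9 at a 5 µM dose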;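 note: 0 = sulfaphenazole-blocked wells and 1 = vehicle-only wells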
* = called active by the depositor; x = no result shown. Rows were chosen to be rich in hits. Some 28% of all compounds tested hit in one or more screens of this group.

SMILES	CYP2C9 inhib	CYP2C19 activ	CYP2C19 inh	CD11b adhes enh	Mac1 fbg inh	CYP2C9 activ
CC(C(=O)Nc1ccccc1Sc1ccccc1)N(c1ccccc1)S(C)(=O)=O (centres undefined)	54.5*	0.6	40.9	x	x	0.5
O=C(COc1ccc2ccccc2c1)NCCNC(=O)COc1ccc2ccccc2c1	32.6	0.6	37.8	21.1	-28.0	0.7
O=C(CSc1ccc(-c2ccco2)nn1)NCc1ccccc1Cl	x	x	x	29.3	-8.3	x
Cn1c(SCc2nc(-c3ccc(Cl)cc3)no2)nnc1-c1ccco1	56.5*	0.4	60.0*	1.9	1.1	0.4
COc1ccc(C(c2nnnn2Cc2ccc(F)cc2)N2CCN(c3ccccc3)CC2)cc1 (centres undefined)	26.8	0.8	21.9	-4.1	9.6	0.7
Cc1ccnc(Sc2ccc([N+](=O)[O-])cc2[N+](=O)[O-])n1	4.3	0.2	77.2*	-1.9	5.4	1
CCN1/C(=C2\SC(=S)N(Cc3ccccc3)C2=O)Sc2ccccc21	x	x	x	28.1	0.3	x
Cn1cc(-c2nnnn2-c2ccccc2)c(=O)c2ccccc21	-16.4	0.9	9.3	1.6	-2.6	1.2
N#CCSc1nnc(-c2ccccc2O)n1CCc1ccccc1	-10.0	0.6	41.4	-2.2	-0.5	1.1
Fc1ccc(C(c2nnnn2Cc2cccs2)N2CCN(C3CCCCC3)CC2)cc1 (centres undefined)	8.9	0.1	86.0*	0.5	-4.7	0.9
COc1ccc(C(NC(=O)c2ccco2)c2ccc(OC)c(OC)c2)cc1OC	61.3*	0.3	72.4*	-5.8	0.8	0.4
Cc1ccc(CCC(=O)Nc2nccs2)o1	17.8	0.4	63.2*	-2.3	4.3	0.8
Cc1nc(Cc2nnc(SCc3nc(N)nc(Nc4ccccc4C)n3)o2)cs1	51.3*	0.7	30.2	2.4	-4.2	0.5
COc1ccc(-c2csc(N(Cc3ccccc3)C(=O)COc3ccc(Cl)cc3)n2)cc1	-7.3	1.1	-14.8	-6.3	-11.4	1.1
Cc1ccc(NC(=O)c2ccco2)cc1NC(=O)CSc1nnc(-c2cccs2)n1C	13.1	1.1	-6.3	13.0	5.3	0.9
CN(C)S(=O)(=O)c1ccc2c(c1)c(=O)c(C(=O)NCCCN1CCCCCC1)cn2C	13.3	1	-0.2	-0.1	-6.7	0.9
CCCCNC(=O)c1onc(CSc2cc(C)cc(C)c2)c1C(=O)O	73.1*	0.8	25.0	x	x	0.3
CCOC(=O)c1ccc(NS(=O)(=O)CC)cc1	80.1*	0.3	67.3*	-3.8	-0.3	0.2
CN(C)S(=O)(=O)c1ccc2[nH]cc(/C=C/c3nc4ccccc4c(=O)n3-c3ccccc3)c2c1	69.4*	0.3	70.0*	x	x	0.3
Cc1cc(C)c(C#N)c(SCc2c(F)cccc2[N+](=O)[O-])n1	x	x	x	4.7	-2.4	x
COC(=O)CNC(=O)C(C)NC(=O)OCc1ccccc1 (centres undefined)	-6.7	1	-1.6	0.6	-7.3	1.1
CCn1c(COc2ccc3c(c2)OCO3)nnc1SCC(=O)c1ccc(Cl)cc1	50.9*	1.1	-9.8	-2.7	2.6	0.5
Nc1cc(N2CCCCC2)c(Cl)cc1[N+](=O)[O-]	52.8*	0.2	79.5*	2.1	-39.2	0.5
S=C(NCc1ccco1)Nc1ccc(Cl)c(Cl)c1	36.4	0.5	53.1*	-4.5	83.3	0.6
CCOC(=O)c1ccccc1NC(=O)CSc1nnc(COc2ccccc2C)n1C	-33.9	0.6	40.8	-1.0	-2.7	1.3
SMILES	CYP2C9 inhib	CYP2C19 activ	CYP2C19 inh	CD11b adhes enh	Mac1 fbg inh	CYP2C9 activ
COc1ccc(C(C)=O)cc1COC(=O)c1cccc(N(C)C)c1	79.4*	0.3	71.5*	-5.3	1.2	0.2
COc1ccc(NCCNc2ccc(OC)cc2)cc1	12.4	0.4	56.5*	x	x	0.9
COCCNC(=O)Nc1ccc2nc(-c3cccs3)c(-c3cccs3)nc2c1	51.9*	1	2.2	2.8	-3.4	0.5
FC(F)(F)c1cccc(OCCN2CCN(Cc3ccccc3)CC2)c1	x	x	x	3.3	-4.6	x
Cc1oc2cc(O)ccc2c(=O)c1Oc1ccccc1Br	-60.5	0.7	27.2	-0.7	-4.9	1.6
CCOc1ccc(-c2nc(C#N)c(NC3CC3)o2)cc1	24.6	0.3	68.9*	6.0	-2.6	0.8
O=S(=O)(Nc1nc2ccccc2nc1NCCN1CCOCC1)c1cccc(Cl)c1	98.3*	1	0.2	-4.9	-0.2	0
N#Cc1c(NC(=O)CSc2ncn[nH]2)sc2c1CCCC2	78.7*	0.6	37.6	-2.1	17.8	0.2
Cc1onc(-c2ccccc2Cl)c1C(=O)Nc1nnc(-c2ccc(Br)cc2)s1	40.3	0.9	13.9	-7.2	98.0	0.6
COC(=O)c1ccc(OC(=O)c2ccc(OCc3c(C)noc3C)c(OC)c2)cc1	12.4	1	1.4	-2.0	1.5	0.9
Cc1nc2nc3c(cn2n1)C(=O)CCC3	33.2	0.9	10.7	-0.3	8.6	0.7
O=C(CSc1nnc(-c2ccncc2)n1CC1CCCO1)Nc1cccc(O)c1 (centres undefined)	66.6*	0.6	35.8	5.0	-5.8	0.3
Cc1ccc(N(CC(=O)NCc2ccc3c(c2)OCO3)S(=O)(=O)c2c(C)noc2C)cc1	57.3*	0	97.6*	-4.9	-4.4	0.4
CCN(CC(=O)Nc1ccc2c(c1)OCCO2)S(=O)(=O)c1ccc(C)cc1	75.6*	0.8	24.2	0.9	-9.0	0.2
CC(=O)Nc1ccc(S(=O)(=O)N2CCN(CCCOc3ccccc3Cl)CC2)cc1	48.4	0.3	67.9*	-1.1	-10.2	0.5
COc1ccc(C(=O)N2CCN=C2SCc2cccnc2)cc1OC	7.0	0.2	82.8*	2.9	-2.6	0.9
CN(C)S(=O)(=O)N(CC(=O)Nc1ccccc1C(F)(F)F)c1ccccc1	33.1	0.1	88.2*	-3.0	12.8	0.7
CS(=O)(=O)N(CC(=O)N1CCN(c2ccccc2)CC1)c1cc(C(F)(F)F)ccc1Cl	-111.6	0.7	26.5	-4.3	5.9	2.1*
O=C(CN1CCC(c2nc3ccccc3s2)CC1)NCc1cccs1	-4.0	0.9	7.3	-7.7	100.4*	1
Cc1ccc2nsnc2c1S(=O)(=O)N1CCOCC1	-0.5	0.8	15.4	-2.1	36.7	1
O=C(CSc1nc(-c2ccccc2)cc(C(F)(F)F)n1)N1CCOCC1	7.6	1	3.2	-2.2	21.9	0.9
Cn1cccc1C(=O)NC(=O)COC(=O)c1ccccc1Sc1ccccc1C#N	-38.8	0.9	11.0	-4.4	-2.8	1.4
CCC(Oc1ccccc1)C(=O)Nc1ccc(S(=O)(=O)NCC2CCCO2)cc1 (centres undefined)	90.8*	0.6	38.0	-3.7	-6.4	0.1
C1=C(CCNc2ncnc3c2[nH]c2ccccc23)CCCC1	x	x	x	-8.6	99.7*	x
